Source: PubChem BioAssay
Pf Dd2 inh = qHTS Primary assay for Inhibitors of Plasmodium falciparum Dd2 growth in vitro; P. falciparum Dd2 growth, SYBR Green, 72 h; Potency, µM (series often up to 28.9 µM), inactives show at the top dose activity, negative = inhibition, most hits filed as inhibitors; 120,000 tested, 4.3% active; AID 1347417, 2020; active means well fitted inhibition curve with a large enough effect;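 further: plate controls were DMSO vehicle for no effect and reference drug for full effect; nearly all actives have a fitted effect of over 65% in size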
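Readout: SYBR Green fluorescence, 485 nm excitation, 535 nm emission, after ~16 h lysis at 37C. Before that, Dd2-infected red cells (2.5% hematocrit) grew 72 h with compound, 29 uM top final concentration.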
The depositor's hits bear a star; [ ] = dose if it differs, or a comment. This is one part of a sample in which hits are shown more often than they occur. Potency means the concentration at half of the fitted maximal effect.

`Cc1noc(-c2cccn3c(CNC(=O)c4ccccc4)nnc23)n1` gave Pf Dd2 inh -10%.
Cc1nnc([C@H]2CCN(Cc3ccccc3)C2)o1 was read as Pf Dd2 inh inactive.
Screening CCc1ccc(N2CC(c3noc(-c4sccc4C)n3)CC2=O)cc1 (stereo unspecified) returned Pf Dd2 inh 21%.
`CCOC(=O)c1c(C)[nH]c(C)c1S(=O)(=O)N1CCC(C(=O)N2CCN(c3cccc(C)c3C)CC2)CC1` gave Pf Dd2 inh 0%.
Screening COc1ccc(Cn2c(C(=O)O)c(CNC3CCC(C)CC3)c3ccc(C)cc32)cc1 (stereo unspecified) returned Pf Dd2 inh -9%.
For O=C(Cn1nc2n(c1=O)CCCCC2)Nc1ccccc1 the results were Pf Dd2 inh 12%.
`CC1CCCN1c1ncnc2c1CN(c1ccccc1F)C(=O)CN2C` (stereo unspecified) gave Pf Dd2 inh -14%.
O=C(NCc1ccc2c(c1)CCN2C(=O)c1ccccc1)c1ccc(Br)o1 was read as Pf Dd2 inh inactive.
COc1ccc(-c2cc(=O)oc3c4c(ccc23)OCN(Cc2ccccc2)C4)cc1 was read as Pf Dd2 inh 0.89µM*.
`CCOc1ccc(NC(=O)CC2C(=O)N(c3ccc(OC)cc3)C(=O)N2C2CCCCC2)cc1` (stereo unspecified) gave Pf Dd2 inh 9%.
For CNC(=O)[C@@H]1C[C@@H](O)CN1C1CCN(C(=O)c2cc3ccccc3[nH]2)CC1 the results were Pf Dd2 inh inactive.
Fc1ccccc1-c1noc(NCc2ccccc2)n1 was read as Pf Dd2 inh -4%.
CCn1c(-c2ccccc2)nn(CC(=O)N(C)C(C)c2ccon2)c1=O (stereo unspecified) was read as Pf Dd2 inh 24%.
`COCC(=O)NC[C@@H]1C=C(C)[C@H](Cc2nc3ccc(Cl)cc3[nH]2)C[C@H]1C(C)C` gave Pf Dd2 inh 2.5µM*.
For CC1=C[C@@H](CNC(=O)CC(C)(C)C)[C@H](C(C)C)C[C@H]1CC(=O)O the results were Pf Dd2 inh inactive.
For CCOc1ccccc1CN1CCCCCCNC(=O)CC1 the results were Pf Dd2 inh inactive.
`Cc1noc(C)c1CN1C[C@H]2[C@H](C1)[S+](=O)([O-])C(C)(C)C(=O)N2CCOc1ccccc1` gave Pf Dd2 inh -18%.
`Cc1ccc(S(=O)(=O)c2nnn3c2nc(NC(C)C)c2cc(Cl)ccc23)cc1C` gave Pf Dd2 inh 7%.
Cc1ccc(CCNC(=O)c2ccc3c(c2)N(Cc2ccccc2)C(=O)c2ccccc2S3=O)cc1 (stereo unspecified) was read as Pf Dd2 inh inactive.
Screening COC(=O)c1nnn(-c2cccc(C)c2)c1C(=O)OC returned Pf Dd2 inh 6%.
COCCN1CCCCCC(O)c2cc(C(=O)NCc3cc(F)cc(F)c3)ccc21 (stereo unspecified) was read as Pf Dd2 inh 13µM*.
`O=c1c2oc3ccccc3c2n(Cc2cccc(C(F)(F)F)c2)c(=O)n1Cc1ccc2c(c1)OCO2` gave Pf Dd2 inh 7.9µM*.
Screening O=C(CN1C(=O)COc2ccc(C(=O)COc3cccc(F)c3)cc21)NCc1ccc2c(c1)OCO2 returned Pf Dd2 inh inactive.
For O=C(c1ccncc1)N1CCC(N2C(=O)C3(CCCC3)C2c2ccccc2)CC1 (stereo unspecified) the results were Pf Dd2 inh inactive.
`O=C1N(c2ccc(F)cc2)CCOC12CCN(Cc1ccc3[nH]ccc3c1)CC2` gave Pf Dd2 inh -15%[44.1 µM].
`O=C(c1ccc(F)cc1)N1CCCC(c2noc(COc3ccccc3)n2)C1` (stereo unspecified) gave Pf Dd2 inh -3%.
`O=C(Nc1cccc(F)c1)N1Cc2[nH]cnc2C[C@H]1c1nc(-c2ccccc2)no1` gave Pf Dd2 inh -24%[44.1 µM].
`CC(C)CN1CCN(C(=O)c2ccc(CCC(C)(C)O)cc2)C(C)C1=O` (stereo unspecified) gave Pf Dd2 inh -13%.
Screening CCCCc1c(C)nc2c(-c3ccc(Cl)cc3)c(C)[nH]n2c1=O returned Pf Dd2 inh -19%.
`Cc1ccc2c(c1)N1C(=O)OC[C@@H]1CCN(C)C2` gave Pf Dd2 inh inactive.
Screening COc1ccc(-c2noc([C@@H]3C[C@H](NC(=O)COCC(=O)O)CN3C)n2)cc1 returned Pf Dd2 inh -18%[44.1 µM].
`O=c1n(-c2ccc(F)cc2F)nc2n1CCN(Cc1cccs1)C2` gave Pf Dd2 inh inactive.
O=C([C@H]1CCC[C@H](O)C1)N1CCC(n2cnnc2)CC1 was read as Pf Dd2 inh -15%.
`COc1ccccc1Nc1sc(C(=O)c2ccc(C)cc2C)c(N)c1S(=O)(=O)c1ccccc1` gave Pf Dd2 inh -15%.
`Cc1nn2c(c1-c1ccccc1Oc1ccccc1)N(Cc1ccccc1O)CCC2` gave Pf Dd2 inh 0.56µM*.
CCn1nccc1C(=O)Nc1cccc(-c2nnc3n2CCCC3)c1 was read as Pf Dd2 inh 8.9µM*.
Cc1cc(=O)n(CC(=O)Nc2ccc(N(C)C)cc2)c(-c2ccccc2)n1 was read as Pf Dd2 inh 1%.
